Among all 310,000 compounds or so, about 3,900 (1.3%) were called active.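 How the source made its calls: active means compounds whose thallium flux B-score, printed positive for inhibition, exceeds three library SD while starting fluorescence stays within three; inactive means the rest.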 Shown is part of a subset that was picked to be rich in actives.
Each molecule was assayed against Potassium voltage-gated channel subfamily KQT member 1 (Homo sapiens) (UniProt P51787) (assay: inhibitors of human KCNQ1 channel, primary screen, cell-based, thallium flux, high-throughput (AID 2642;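 further: channel opened by potassium depolarization with thallium stimulus after 20 min compound exposure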)). Settings: CHO-K1 KCNQ1, FluxOR thallium flux fluorescence, at 10 µM; stronger effect = higher value.
Potassium voltage-gated channel subfamily KQT member 1 (Homo sapiens), sequence (P51787 whole entry, looked up): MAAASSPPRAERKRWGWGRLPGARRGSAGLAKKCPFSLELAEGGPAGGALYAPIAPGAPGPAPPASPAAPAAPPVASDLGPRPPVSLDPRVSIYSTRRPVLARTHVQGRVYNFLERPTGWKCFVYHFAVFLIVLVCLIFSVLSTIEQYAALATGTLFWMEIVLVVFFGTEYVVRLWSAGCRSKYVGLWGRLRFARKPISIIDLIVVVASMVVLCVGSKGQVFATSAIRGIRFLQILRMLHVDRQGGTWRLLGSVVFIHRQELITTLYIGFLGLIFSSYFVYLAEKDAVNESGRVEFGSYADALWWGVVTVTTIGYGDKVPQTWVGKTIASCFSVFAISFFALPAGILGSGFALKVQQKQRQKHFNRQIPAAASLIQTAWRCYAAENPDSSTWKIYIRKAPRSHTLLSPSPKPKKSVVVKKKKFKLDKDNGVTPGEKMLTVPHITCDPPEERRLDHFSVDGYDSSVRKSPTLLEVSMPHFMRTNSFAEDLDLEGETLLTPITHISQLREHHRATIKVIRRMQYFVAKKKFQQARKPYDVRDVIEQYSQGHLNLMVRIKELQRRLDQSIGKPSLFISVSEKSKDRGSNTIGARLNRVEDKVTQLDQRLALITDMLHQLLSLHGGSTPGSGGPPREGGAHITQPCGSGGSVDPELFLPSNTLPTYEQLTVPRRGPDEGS

Row | Compound | B-score
1 | COc1ccc(-c2csc3ncnc(Oc4ccc5c(C)cc(=O)oc5c4)c23)cc1 | inactive
2 | Cc1cn(C)c(=O)n(C)c1=O | inactive
3 | COc1ccc(N(C)S(=O)(=O)c2ccc3c(c2)CC(C)N3C(=O)C2CC2)c(OC)c1 (configuration not stated) | inactive
4 | CN(C)CCN(C(=O)C1CCCCC1)c1nc2cc3c(cc2s1)OCO3 | inactive
5 | CC(=O)c1ccccc1OCc1ccc(C(=O)c2ccccc2)cc1 | 9 (active)
6 | CC(=O)NCc1ccc(S(=O)(=O)NC2CCN(Cc3ccccc3)CC2)cc1 | inactive
7 | COc1ccc(/C=C/C(=O)Nc2ccc(C34CC5CC(CC(O)(C5)C3)C4)cc2)cc1OC | inactive
8 | CC1Cc2ccccc2N1S(=O)(=O)c1c(N)n(C)c(=O)n(C)c1=O (configuration not stated) | inactive
9 | CCC(=O)Nc1ccc(C(=O)Nc2ccc3c(c2)C(=O)N(CC2CCCO2)C3=O)cc1 (configuration not stated) | inactive
10 | Cc1ccc(-c2noc(CC(c3ccccc3)c3ccccc3)n2)cc1 | 7 (active)
11 | CCc1ccc(NC(=O)N2CCc3ccccc3C2)cc1 | inactive
12 | CCc1noc(C)c1C(=O)Oc1ccc(N(C)S(=O)(=O)c2ccc(C)c(C)c2)cc1 | 9 (active)
13 | COc1c(N2CCN(C(=S)Nc3ccccc3F)C(C)C2)c(F)cc2c(=O)c(C(=O)O)cn(C3CC3)c12 (configuration not stated) | inactive
14 | CCCCOc1ccc(C(=O)NCC(=O)OCC(=O)N2CCN(S(=O)(=O)c3ccc(C)cc3C)CC2)cc1 | inactive
15 | CC(=O)NNC1=Nc2ccccc2N(C)C(C)C1 (configuration not stated) | inactive
16 | CC1CCC2(CC1)NC(=O)N(CC(=O)c1ccc3c(c1)OCO3)C2=O (configuration not stated) | inactive
17 | O=[N+]([O-])c1cc(Br)c(O)c(/C=N/Nc2nc3ccccc3s2)c1 | 12 (active)
18 | CC(C)OCCCNc1ncnc2c1[nH]c1ccc(F)cc12 | 9 (active)
19 | O=C(NCCN1CCOCC1)c1ccc2c(c1)N(Cc1ccc(Cl)cc1)CCS2 | inactive
20 | O=C(Cc1ccsc1)N1CCN(S(=O)(=O)c2cc(C(F)(F)F)cc(C(F)(F)F)c2)CC1 | inactive
21 | CC(NC(=O)c1cc(=O)[nH]c2ccccc12)c1ccc(F)cc1F (configuration not stated) | inactive
22 | COc1cccc(NC(=O)CCNS(=O)(=O)c2ccc3c(c2)oc(=O)n3C)c1 | inactive

Row | Compound | B-score
23 | CCOC(=O)N1CCN(CCC(=O)Nc2ccccc2)CC1 | inactive
24 | CN1CCN(C(CNS(=O)(=O)c2cccs2)c2cccnc2)CC1 (configuration not stated) | inactive
25 | COc1ccc(NC(=O)CNC(=O)Cn2ccc3ccccc3c2=O)c(OC)c1 | inactive
26 | COc1ccc(NC(=O)c2oc3ccc(S(=O)(=O)N4CCOCC4)cc3c2C)cc1 | inactive
27 | O=C(NCc1ccccc1Cl)C1CCN(S(=O)(=O)c2cccc3nonc23)CC1 | inactive
28 | COCc1cc(C)nc2sc3c(=O)n(-c4cccc5ccccc45)nnc3c12 | inactive
29 | COc1ccc(/C(=N\O)c2nccc3cc(OC)c(OC)cc23)cc1OC | inactive
30 | COc1ccc(C2CC(=O)n3c(nc4ccccc43)S2)cc1OC (configuration not stated) | inactive
31 | Cc1nc(-c2ccc(F)cc2)c(CC(=O)Nc2cccc(S(=O)(=O)N3CCOCC3)c2)s1 | inactive
32 | COc1ccccc1NC(=O)C[n+]1ccccc1 | inactive
33 | Cc1ccccc1NC(=O)CSc1ccc2nnc(-c3ccccn3)n2n1 | inactive
34 | C/C(=N\NC(=O)Cc1ccccc1[N+](=O)[O-])c1cccnc1 | inactive
35 | COc1ccc2[nH]c(=O)c(C3c4cc(OC)c(OC)cc4CCN3C(=O)c3ccco3)cc2c1 (configuration not stated) | inactive
36 | Cc1cccc(NC(=S)NCc2ccc3[nH]c4c(c3c2)CCCC4)c1 | 6 (active)
37 | CC(=O)c1cccc(NC(=O)c2ccncc2)c1 | inactive
38 | Cc1ccc2c(c1)N(CC(=O)NCC1CCCO1)C(=O)CO2 (configuration not stated) | inactive
39 | COc1ccc(C)cc1NC(=O)Nc1ccccc1SC | inactive
40 | CC(=O)Nc1ccc(N2C(=O)CCC2=O)cc1C | inactive
41 | Cc1ccc(NC(=O)Nc2cccnc2)cc1 | inactive
42 | Cc1sc(NC(=O)c2ccc3ncsc3c2)c(C(N)=O)c1C | inactive
43 | CC(=O)c1cc2c(cc1NC(=O)Cn1nc(-c3ccc(F)cc3)ccc1=O)OCO2 | inactive
44 | CCOC(=O)N1CCN(C(=O)c2ccc3c(c2)N(Cc2ccc(C)cc2)CCS3)CC1 | inactive

Row | Compound | B-score
45 | CCC1Sc2ccc(S(=O)(=O)CCC(=O)NCc3cccs3)cc2NC1=O (configuration not stated) | inactive
46 | Cc1cc(C(F)(F)F)nn1-c1nc(-c2ccco2)cc(C(F)(F)F)n1 | inactive
47 | CN(C)CCCN1C(=O)CSC1c1ccc([N+](=O)[O-])cc1 (configuration not stated) | inactive
48 | CCOC(=O)c1ccc2c(c1)nc(C)n2CC | inactive
49 | O=C(O)CN1CCN(C(c2ccccc2)c2ccccc2)CC1 | inactive
50 | Brc1ccc(C2CC(c3ccccc3)=Nc3ccccc3N2)cc1 (configuration not stated) | 10 (active)
51 | N#Cc1c(NC(=O)CCCN2C(=O)c3ccccc3C2=O)oc(-c2ccccc2)c1-c1ccccc1 | 6 (active)
52 | O=C(NN1CCOCC1)c1cccc(F)c1 | inactive
53 | CCOc1ccc(NC(=O)CN(C)C(=O)c2c(C)noc2C)cc1OCC | inactive
54 | C=CCSc1nsc(NC(=O)Nc2cccc(C(C)=O)c2)n1 | 12 (active)
55 | O=C(Nc1cccc(Cl)c1)Nc1ccccc1NS(=O)(=O)c1cccs1 | 14 (active)
56 | COc1ccc(C)cc1NC(=O)CCC(=O)Nc1nnc(C(F)(F)F)s1 | inactive
57 | COc1cc(CC(=O)Nc2nc(-c3ccc(F)c(F)c3)cs2)cc(OC)c1OC | inactive
58 | CCOc1ccc2ccccc2c1/C=N/NC(=O)c1c(C)cc(C)[nH]c1=O | inactive
59 | COc1ccc(NC(=O)COc2ccc(C(=O)c3ccc(F)cc3)cc2)cc1S(N)(=O)=O | inactive
60 | CCOc1ccc(CN2CCN(Cc3c[nH]c4ccccc34)CC2)cc1 | 12 (active)
61 | COc1ccc(Cl)cc1NC(=O)NCC1CCN(Cc2ccccc2F)CC1 | inactive
62 | CC1(C)CC(N2CCN(C(c3ccccc3)c3ccccc3)CC2)=CC(=[N+]2CCCCC2)C1 | 9 (active)
63 | N#Cc1c(-c2ccccc2)c(-c2ccccc2)n[nH]c1=O | inactive
64 | S=C(NN=C1CCN(Cc2ccccc2)CC1)NC1CCCCC1 | inactive
65 | COc1ccc(CNC(=O)/C(C#N)=C/c2cccc(OC)c2OC)cc1 | inactive
66 | COCCSc1nnc(NC(=O)c2cc(OC)c(OC)cc2[N+](=O)[O-])s1 | inactive

Row | Compound | B-score
67 | CC1CCCC(N2CCN(C(=O)c3ccc(F)cc3)CC2)C1 (configuration not stated) | inactive
68 | COC(=O)c1sc(N2CCN(Cc3ccccc3)CC2)nc1N | inactive
69 | CC(C)(CCl)C(=O)Nc1ccc(Sc2ccc(F)cc2)cc1 | 9 (active)
70 | CC(=O)c1ccc(-c2ccc(Cn3c(C)nc4cc(N)c(C)nc43)cc2)cc1 | inactive
71 | CCCCCCCCCCOC(=O)Cn1c(COc2cccc(OC)c2)[n+](C)c2ccccc21 | 8 (active)
72 | FC(F)(F)c1cc(-c2ccco2)nc(NCc2ccc(Cl)cc2)n1 | 11 (active)
73 | CC1=C(C(N)=O)C(c2sccc2C)n2nnnc2N1 (configuration not stated) | inactive
74 | O=S(=O)(NCc1ccc(Cl)cc1Cl)c1cccs1 | inactive
75 | CCN(Cc1nc2ccccc2c(=O)[nH]1)Cc1cc(=O)oc2cc(C)c(C)cc12 | inactive
76 | COc1ccc(C2C=C(c3ccc(Br)cc3)Nc3nc(NS(C)(=O)=O)nn32)cc1 (configuration not stated) | inactive
77 | O=C(c1cc(-c2ccco2)nc2ccccc12)N(Cc1nnc(-c2ccc(Cl)cc2)o1)C1CC1 | inactive
78 | O=C(CNCCC1=CCCCC1)Nc1ccccc1N1CCCCCC1 | 12 (active)
79 | CCc1cccc(NC(=O)C2CCCN(S(=O)(=O)c3ccc4[nH]c(=O)ccc4c3)C2)c1 (configuration not stated) | inactive
80 | Cc1cccc(NC(=O)c2cc([N+](=O)[O-])ccc2N2CCN(C)CC2)c1 | inactive
81 | CCOc1ccc(NC(=O)COc2ccc(C(=O)N3CCC(C(N)=O)CC3)cc2OC)cc1 | inactive
82 | N#Cc1ccc(CSc2ncccn2)cc1 | inactive
83 | O=C(NCCN1CCOCC1)/C(=C/c1ccc(F)cc1)NC(=O)c1ccccc1 | inactive
84 | CCOc1cc(NC(=S)NCCCN(C)C)c(OCC)cc1NC(=O)C1CC1 | inactive
85 | O=C(CN1C(=O)S/C(=C\c2ccccc2Cl)C1=O)NC1C=CS(=O)(=O)C1 (configuration not stated) | inactive
86 | COc1cccc(N(CC(=O)Nc2cccc(N(C)S(C)(=O)=O)c2)S(C)(=O)=O)c1 | inactive
87 | FC(F)(F)c1cc(-c2cccs2)nc(NCc2ccco2)n1 | inactive
88 | CC12CN(NC(=O)c3ccc(Cl)cc3)C3(C#N)CC1CCC23C (configuration not stated) | inactive

Row | Compound | B-score
89 | O=C(Nc1cccc(Cl)c1)c1cc(S(=O)(=O)N2CCCCC2)c[nH]1 | inactive
90 | COc1cnn(-c2ccc([N+](=O)[O-])cc2)c(=O)c1Cl | inactive
91 | COc1ccc(/C=C2/SC(=O)N(CCCCCC(=O)Nc3ccccc3C(=O)O)C2=S)cc1 | 6 (active)
92 | O=S(=O)(c1ccccc1)c1nc(Cc2ccccc2)oc1N1CCOCC1 | inactive
93 | O=C(CNS(=O)(=O)c1ccccc1)N1CCN(C(=O)c2ccco2)CC1 | inactive
94 | CN(C)C(=O)c1ccc2c(c1)C1C3CCC(C3)C1C(c1ccccc1)N2 (configuration not stated) | 6 (active)
95 | CC1(C)Cc2c(cnn2-c2cccc(F)c2)C(NC(=O)c2cc[n+]([O-])cc2)C1 (configuration not stated) | inactive
96 | CC(NC(=O)COC(=O)C1CCN(S(=O)(=O)c2ccccc2C(F)(F)F)CC1)c1ccccc1 (configuration not stated) | inactive
97 | O=C(CN1CCN(c2ccccn2)CC1)Nc1ccc(Br)cc1 | inactive
98 | COc1ccc(S(=O)(=O)/N=C2\C=C(NS(=O)(=O)c3ccccc3)C(=O)c3ccccc32)cc1 | 6 (active)
99 | COc1ccc(C2CC(c3cccs3)=NN2c2ccc(F)cc2)cc1OC (configuration not stated) | inactive
100 | COc1ccc(-c2cc(C(F)(F)F)nc(S(C)(=O)=O)n2)cc1OC | 7 (active)
101 | CCC(C)C(NC(=O)C1CCC(=O)N1C(=O)OCc1ccccc1)C(=O)NC(C(=O)N1CCCC1C(N)=O)C(C)CC (configuration not stated) | inactive
102 | CC(=N\NC(=O)c1cc(Br)ccc1O)/C(=N/O)C(=O)Nc1ccccc1 | 9 (active)
103 | CCc1nnc(NC(=O)CSc2nnc(COc3ccc(C#N)cc3)n2-c2ccccc2)s1 | inactive
104 | CC(OC(=O)CN1C(=O)COc2ccccc21)C(=O)NCc1ccc(F)cc1 (configuration not stated) | inactive
105 | COC(=O)c1cccc(N(C(=O)CNC(=O)c2cccs2)C(C(=O)NCC2CCCO2)c2ccc(OC)c(OC)c2)c1 (configuration not stated) | inactive
106 | Cc1cc(C)n2nc(C(=O)OC(C)C(=O)c3cc(C)c(C)cc3C)nc2n1 (configuration not stated) | inactive
107 | Cc1c(C(=O)OC(C)C)sc(NC(=O)c2cccnc2)c1C#N | 9 (active)

From PubChem BioAssay AID2642 (Johns Hopkins Ion Channel Center, 2010)
